Each structure is given as a SMILES string. Screen size: about 39,000 compounds; about 3,300 (8.5%) were called active. This excerpt belongs to a sample that is enriched for actives.

The experiment concerns HepG2. As to the kind of experiment: cytotoxicity call (relative viability < 0.9). Particulars: 10 µM.
For the compound `C[C@@H]1CCCCO[C@H](CN(C)CC2CCCCC2)[C@@H](C)CN([C@H](C)CO)C(=O)c2cc(NC(=O)Cc3ccccc3)ccc2O1`, the cytotoxicity call was “inactive”.
To `C[C@@H]1CN([C@H](C)CO)C(=O)c2cc(NC(=O)C3CCCCC3)ccc2O[C@@H](C)CCCCO[C@H]1CN(C)C(=O)c1ccncc1` belongs “inactive”.
Consider `CN(C)CC(=O)N1CC2(C1)[C@@H](c1ccccc1)[C@H](CO)N2S(C)(=O)=O`, for which the cytotoxicity call was “inactive”.
For the compound `CCS(=O)(=O)N1C[C@]2(C1)CN([C@@H](CO)c1[nH]c3cc(ccc3c12)OC)S(=O)(=O)c1cccc(c1)OC`, the cytotoxicity call is “inactive”.
To `Cc1cc(C(=O)O)cc(S(N)(=O)=O)c1` belongs “active”; to `C[C@H](CO)N1C[C@H](C)[C@H](CN(C)C(=O)Nc2ccc3c(c2)OCO3)OCCCC[C@H](C)Oc2ccc(NC(=O)Nc3ccccc3)cc2C1=O`, “inactive”.
To `Cc1ccc(S(=O)(=O)N(C)C[C@H]2Oc3ccc(NC(=O)Nc4ccc(C(F)(F)F)cc4)cc3CC(=O)N([C@H](C)CO)C[C@@H]2C)cc1` belongs “inactive”; to `Nc1cccc(O)c1`, “inactive”.
To `O=C(COc1ccccc1)N1CCNC1=O` belongs “inactive”; to `CN([C@@H](Cc1ccc(OS(=O)(=O)c2cccc3cnccc23)cc1)C(=O)N1CCN(c2ccccc2)CC1)S(=O)(=O)c1cccc2cnccc12`, “inactive”.
Regarding `C[C@H]1CN([C@@H](C)CO)S(=O)(=O)c2ccc(Br)cc2O[C@H]1CN(C)C(=O)Cc1ccncc1`, the cytotoxicity call was “inactive”.
As for `C[C@@H]1CN([C@@H](C)CO)C(=O)c2cccc(NC(=O)Nc3ccc(C(F)(F)F)cc3)c2O[C@H]1CN(C)C(=O)Nc1ccc(C(F)(F)F)cc1`, the entry is “inactive”.
To `Cc1noc(C)c1NC(=O)Nc1ccc2c(c1)C(=O)N([C@@H](C)CO)C[C@H](C)[C@@H](CN(C)S(=O)(=O)c1ccc(Cl)cc1)OCCCC[C@H](C)O2` belongs “inactive”.
To `O=C(Cc1n[nH]c(=O)[nH]1)NCc1n[nH]c2c1CCCCC2` belongs “inactive”.
On to `C[C@@H]1CN([C@@H](C)CO)C(=O)c2cc(NC(=O)Nc3ccc(C(F)(F)F)cc3)ccc2O[C@@H]1CN(C)S(=O)(=O)c1ccc(F)cc1`, for which the cytotoxicity call was “active”.
To `C[C@H](CO)N1C[C@H](C)[C@@H](CN(C)Cc2ccc(Oc3ccccc3)cc2)Oc2ccc(NC(=O)Cc3cn(C)c4ccccc34)cc2C1=O` belongs “active”; to `NC1(C(=O)Nc2ccc3nc(-c4ccc(F)cc4)oc3c2)CC1`, “inactive”.
As to `O=C(C[C@@H]1CC[C@H]2[C@@H](COC[C@@H](O)CN2S(=O)(=O)c2ccccc2Cl)O1)NCc1ccccc1Cl`, the cytotoxicity call is “inactive”.
Turning to `O=C1O[C@H](c2ccccc2)[C@H](c2ccccc2)N2[C@H]1[C@@H](C(=O)N1CCCCCCC1)[C@]1(C(=O)Nc3ccc(C#CC4=CCCCC4)cc31)[C@H]2c1ccccc1OCCO`, the cytotoxicity call is “inactive”.
As for `C[C@@H]1CCCCO[C@H](CN(C)C(=O)Nc2ccc(C(F)(F)F)cc2)[C@H](C)CN([C@@H](C)CO)C(=O)c2cc(NS(=O)(=O)c3ccc(F)cc3)ccc2O1`, the entry is “active”; as for `C[C@H]1CN([C@@H](C)CO)C(=O)c2cccc(NC(=O)C3CCCCC3)c2O[C@@H]1CN(C)Cc1ccc(C(F)(F)F)cc1`, “inactive”.
As for `COc1ccc(S(=O)(=O)Nc2cccc3c2O[C@H](CN(C)Cc2ccc(-c4ccccc4)cc2)[C@H](C)CN([C@H](C)CO)C3=O)cc1`, the cytotoxicity call is “inactive”.
On to `C[C@H]1CN([C@@H](C)CO)C(=O)Cc2cc(NS(=O)(=O)c3ccc(F)cc3)ccc2O[C@@H]1CN(C)Cc1ccncc1`, for which the cytotoxicity call is “inactive”.
As for `C[C@H](CO)N1C[C@H](C)[C@@H](CN(C)Cc2ccc(-c3ccccc3)cc2)Oc2ccc(NC(=O)Nc3ccc(C(F)(F)F)cc3)cc2C1=O`, the entry is “inactive”; as for `C[C@H](CO)N1C[C@H](C)[C@H](CN(C)CC2CCCCC2)OCCCC[C@H](C)Oc2ccc(NC(=O)Cc3ccccc3)cc2C1=O`, “inactive”.
Take `C[C@H](CO)N1C[C@H](C)[C@@H](CN(C)Cc2ccc(C(=O)Nc3ccccc3N)cc2)Oc2ccc(NC(=O)Cc3ccccc3)cc2C1=O`: the cytotoxicity call was “inactive”.
Turning to `COc1ccc(CN(C)C[C@H]2OCCCC[C@H](C)Oc3ccc(NC(=O)Nc4ccc(OC)cc4)cc3C(=O)N([C@@H](C)CO)C[C@@H]2C)cc1`, the cytotoxicity call was “active”.
In the case of `C[C@@H]1CN([C@@H](C)CO)C(=O)CCCn2cc(nn2)CO[C@H]1CN(C)S(=O)(=O)c1ccccc1C#N`, the cytotoxicity call is “inactive”.
As for `COc1cccc(CN(C)C[C@@H]2OCc3ccccc3-c3c(n(C)c4ccccc34)C(=O)N([C@@H](C)CO)C[C@@H]2C)c1`, the entry is “inactive”; as for `COc1ccc2c(c(Br)c(C(=O)O)n2CCCOc2cccc3ccccc23)c1-c1ccccc1C`, “inactive”.
As for `C[C@@H]1CN([C@@H](C)CO)C(=O)Cc2cc(NC(=O)NC3CCCCC3)ccc2O[C@H]1CN(C)C(=O)Nc1cccc2ccccc12`, the entry is “inactive”.
For `CO[C@@H]1CN(C)C(=O)c2cc(NS(C)(=O)=O)ccc2OC[C@H](C)N(C(=O)C2CCCCC2)C[C@@H]1C`, the cytotoxicity call is “active”.
As for `C[C@@H]1CN([C@@H](C)CO)C(=O)c2cc(NC(=O)CCCCCC(=O)Nc3ccccc3N)ccc2O[C@@H]1CN(C)Cc1ccc(-c2ccccc2)cc1`, the entry is “active”; as for `C[C@@H]1CN([C@@H](C)CO)C(=O)Cc2cc(NC(=O)Nc3ccc(F)cc3)ccc2O[C@H]1CN(C)Cc1ccc(C(F)(F)F)cc1`, “active”; as for `O=C(CCCCCCC(=O)Nc1ccc([C@H]2C[C@H](c3ccccc3)O[C@H](c3ccccc3)O2)cc1)NO`, “inactive”.
To `COc1ccc(NC(=O)N(C)C[C@H]2Oc3ccc(NC(=O)CCN4CCOCC4)cc3C(=O)N([C@H](C)CO)C[C@@H]2C)cc1` belongs “inactive”; to `COc1ccc(NC(=O)Nc2cccc3c2O[C@@H](CN(C)Cc2ccc(-c4ccccc4)cc2)[C@@H](C)CN([C@@H](C)CO)C3=O)cc1`, “inactive”; to `Cc1noc(C)c1S(=O)(=O)N(C)C[C@H]1OCCCC[C@@H](C)Oc2ccc(N(C)C)cc2C(=O)N([C@H](C)CO)C[C@@H]1C`, “inactive”.
As for `C[C@H](CO)N1C[C@H](C)[C@@H](CN(C)Cc2ccc(Oc3ccccc3)cc2)Oc2c(NC(=O)Nc3ccccc3)cccc2C1=O`, the cytotoxicity call is “inactive”.
As to `Cc1cccc(S(=O)(=O)N2C[C@@H](O)COC[C@H]3O[C@H](CC(=O)NCc4ccc(Cl)c(Cl)c4)CC[C@@H]32)c1`, the cytotoxicity call is “inactive”.
With `COc1ccc(S(=O)(=O)Nc2ccc3c(c2)C(=O)N([C@H](C)CO)C[C@@H](C)[C@H](CN(C)Cc2ccc(Oc4ccccc4)cc2)O3)cc1`, the cytotoxicity call is “active”.
To `Cc1ccc(S(=O)(=O)N(C)C[C@H]2Oc3ccc(N(C)C)cc3CC(=O)N([C@H](C)CO)C[C@H]2C)cc1` belongs “inactive”.
As for `C[C@H](CO)N1C[C@H](C)[C@H](CN(C)S(C)(=O)=O)Oc2cc(-c3ccc(F)cc3)ccc2S1(=O)=O`, the entry is “inactive”; as for `CC(=O)OC1CCC2(C)C(CC(OC(C)=O)C3(C)C2CCC2(C)C(c4ccoc4)OC(=O)C4OC423)C1(C)C` (stereo not drawn) [3beta-ACETOXYDEOXODIHYDROGEDUNIN ], “inactive”.
Take `C[C@@H]1CN([C@@H](C)CO)C(=O)c2cc(NC(=O)Nc3ccc(C(F)(F)F)cc3)ccc2O[C@@H]1CN(C)Cc1ccc2c(c1)OCO2`: the cytotoxicity call is “active”.
Take `CC1=C(C(=O)O)N2C(=O)[C@@H](NC(=O)[C@H](N)c3ccc(O)cc3)[C@H]2SC1`: the cytotoxicity call was “inactive”.
Consider `Cc1ccc(S(=O)(=O)N(C)C[C@H]2OCCCC[C@@H](C)Oc3ccc(NC(=O)Nc4ccc(C(F)(F)F)cc4)cc3C(=O)N([C@@H](C)CO)C[C@@H]2C)cc1`, for which the cytotoxicity call is “active”.
`CC(C)=Cc1ccc(C#N)c(=S)[nH]1`: the cytotoxicity call was “inactive”.
To `CC(C)NC(=O)N(C)C[C@H]1Oc2cc(C#Cc3cccc(F)c3)ccc2S(=O)(=O)N([C@@H](C)CO)C[C@H]1C` belongs “inactive”; to `COc1cc(C=CC(=O)O)cc(OC)c1O`, “inactive”; to `COCC#Cc1ccc2c(c1)O[C@H](CN(C)Cc1ccccc1F)[C@@H](C)CN([C@H](C)CO)S2(=O)=O`, “inactive”.
As for `O=C(N[C@H](c1ccc(F)cc1)c1ccc2ccccc2n1)C1CCN(CCOc2ccc(Cl)cc2)CC1`, the entry is “inactive”; as for `C[C@H](CO)N1C[C@H](C)[C@H](CN(C)Cc2ccc(Oc3ccccc3)cc2)Oc2ccc(NC(=O)CCC(F)(F)F)cc2CC1=O`, “active”.
As for `O=C([C@@H]1N[C@@H]2c3ccc(-c4ccc(F)cc4)c(=O)n3C[C@@H]2[C@H]1CO)N1CCOCC1`, the entry is “inactive”; as for `Cc1sc(N)nc1-c1ccccc1`, “inactive”; as for `C[C@H]1CCCCO[C@H](CN(C)Cc2ccc(C(F)(F)F)cc2)[C@@H](C)CN([C@@H](C)CO)C(=O)c2cc(NC(=O)Nc3ccc(C(F)(F)F)cc3)ccc2O1`, “active”.
With `C[C@H]1CCCCO[C@H](CN(C)Cc2ccc(C(F)(F)F)cc2)[C@@H](C)CN([C@@H](C)CO)C(=O)c2cc(NC(=O)CCCN(C)C)ccc2O1`, the cytotoxicity call is “active”.
For the compound `C[C@@H]1CCCCO[C@H](CN(C)S(=O)(=O)c2ccc(F)cc2)[C@@H](C)CN([C@H](C)CO)C(=O)c2cc(NS(=O)(=O)c3ccc(Cl)cc3)ccc2O1`, the cytotoxicity call is “inactive”.
As for `C[C@@H]1CN([C@@H](C)CO)C(=O)c2cc(NC(=O)Cc3cn(C)c4ccccc34)ccc2O[C@@H]1CN(C)S(=O)(=O)c1cn(C)cn1`, the entry is “inactive”.

These data come from the antibiotic and cytotoxicity screens of Wong et al. (2023).
